Experimental data from the supplement of paper PMC7156485.

Key:
Conditions in all cases: concentration: 10 µM; 24 h
HCC1569 [1] = test: cell number relative to DMSO (% of DMSO); higher = more cells (less growth inhibition / toxicity)
Outline: (§1)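 H1.0 nuclear intensity or cell number is stated as percent of the plate control, based on the median of replicates, and HCC1569 values were smoothed for positional effects. These came from HCC1569 and TDF cells treated with compounds at 10 µM for 24 h at 37 °C in triplicate, then fixed in 3.7% formaldehyde and stained with a rabbit anti-H1.0 antibody, an AlexaFluor 647 secondary and DAPI.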

TDF [2] = test: as above
Outline: as §1

TDF [3] = test: H1.0 immunofluorescence intensity relative to DMSO (% of DMSO); higher = stronger H1.0 induction, active = 120 or more
Outline: as §1

HCC1569 [4] = test: H1.0 immunofluorescence intensity relative to DMSO (% of DMSO); higher = stronger H1.0 induction, active = 140 or more
Outline: as §1
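Wherever H1.0 immunofluorescence intensity relative to DMSO is given: TDF is a line of transformed human dermal fibroblasts of mesenchymal origin.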
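Wherever cell number relative to DMSO is given: TDF denotes transformed human dermal fibroblasts of mesenchymal origin.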

| Compound | cell number (HCC1569 [1]) | cell number (TDF [2]) | H1.0 immunofluorescence intensity (TDF [3]) | H1.0 immunofluorescence intensity (HCC1569 [4]) |
| --- | --- | --- | --- | --- |
| Cl.O=C1CC2(CCCC2)CC(=O)N1CCCCN1CCN(c2ncccn2)CC1 [Buspirone hydrochloride] | 97.6 | 96.8 | 94.3 (inactive) | 97 (inactive) |
| Cc1c(C(=O)O)c(O)cc2c1C(=O)c1c(O)c(C3OC(CO)C(O)C(O)C3O)c(O)c(O)c1C2=O (centres undefined) [Carminic acid] | 101 | 107 | 102 (inactive) | 99.8 (inactive) |
| CC(C)NCC(O)COc1cccc2ccccc12 (centres undefined) [Propranolol] | 102 | 106 | 94.7 (inactive) | 108 (inactive) |
| NCCCCC(NC(CCc1ccccc1)C(=O)O)C(=O)N1CCCC1C(=O)O (centres undefined) [Lisinopril] | 105 | 99.8 | 97.2 (inactive) | 98.8 (inactive) |
| CC12CCc3occc3C1CCC13CC(CCC12)C(O)(CO)C3 (centres undefined) [Cafestol] | 103 | 101 | 103 (inactive) | 88.2 (inactive) |
| Cn1cnc2c(F)c(Nc3ccc(Br)cc3Cl)c(C(=O)NOCCO)cc21 | 105 | 91.8 | 93.3 (inactive) | 98.8 (inactive) |
| CCCCCC=CCC=CC=CC=CC(SCC(N)C(=O)O)C(O)CCCC(=O)O (centres undefined) [Leukotriene E4] | 103 | 101 | 92.6 (inactive) | 102 (inactive) |
| Cc1ccccc1CNc1ncnc2c1ncn2C1OC(CO)C(O)C1O (centres undefined) [Metrifudil] | 97 | 94.5 | 93.7 (inactive) | 91.4 (inactive) |
| CC(C)(C)NCC(O)COc1nsnc1N1CCOCC1.O=C(O)C=CC(=O)O [(S)-Timolol maleate] | 106 | 105 | 87.4 (inactive) | 97.9 (inactive) |
| O=c1c(O)c(-c2ccc(O)c(O)c2)oc2cc(O)ccc12 [Fisetin] | 95.8 | 95.8 | 96 (inactive) | 101 (inactive) |
| CN(C)c1ccccc1CN1CCCN(Cc2ccccc2N(C)C)C1c1ccncc1 | 83.9 | 65.2 | 109 (inactive) | 137 (inactive) |
| COc1ccc(CNC(=O)Nc2ncc([N+](=O)[O-])s2)cc1 [GSK-3b Inhibitor VIII] | 91 | 106 | 96.6 (inactive) | 128 (inactive) |
| CCN(CC)CC(=O)Nc1c(C)cccc1C.Cl.O [Lidocaine.HCl.H2O] | 99 | 99.8 | 89.5 (inactive) | 103 (inactive) |
| CC(C)(Oc1ccc(CCNC(=O)c2ccc(Cl)cc2)cc1)C(=O)O [Bezafibrate] | 98.4 | 105 | 97.9 (inactive) | 105 (inactive) |
| O=C(O)c1ccccc1Nc1ccccc1 [N-Phenylanthranilic acid] | 102 | 104 | 100 (inactive) | 97.5 (inactive) |
| CCCCCC=CCC=CCCCCCCCC(N)=O [Linoleamide] | 99.8 | 94.8 | 99.6 (inactive) | 99.2 (inactive) |
| CCCCCCCCCCCC=CCC=CCCCC(=O)O [5(Z), 8(Z)-Eicosadienoic acid] | 101 | 96.9 | 99.9 (inactive) | 99.3 (inactive) |
| CCC(C)SSc1ncc[nH]1 (centres undefined) [2-(sec-butyldisulfanyl)-1H-imidazole] | 83.7 | 105 | 87.7 (inactive) | 107 (inactive) |
| C1COC(NC(C2CC2)C2CC2)=N1.O=P(O)(O)O [Rilmenidine phosphate] | 101 | 110 | 88.5 (inactive) | 103 (inactive) |
| CCCCCC(O)C=CC=CCC=CC=CC(O)CCCC(=O)O (centres undefined) | 115 | 98.1 | 101 (inactive) | 86.5 (inactive) |
| Cl.c1ccc2c(c1)CCCC2C1=NCCN1 (centres undefined) [Tetrahydrozoline hydrochloride] | 101 | 98.1 | 89.8 (inactive) | 98.3 (inactive) |
| COC(=O)c1ccc2c(c1)nc(NC(=O)c1ccccc1)n2CCCc1ccccc1 | 80.4 | 65.7 | 94.6 (inactive) | 88.3 (inactive) |
| N[C@@H](Cc1ccc(O)c(O)c1)C(=O)O [L-3,4-Dihydroxyphenylalanine] | 100 | 105 | 89.7 (inactive) | 90 (inactive) |
| NS(=O)(=O)c1ccc2c(c1)C1C=CCC1C(c1ccc(Br)cc1)N2 (centres undefined) | 102 | 91.3 | 95.3 (inactive) | 114 (inactive) |
| O=c1cc(-c2ccc(O)cc2)oc2cc(O)c(C3OC(CO)C(O)C(O)C3O)c(O)c12 (centres undefined) [Isovitexin] | 99.9 | 109 | 94.3 (inactive) | 88.1 (inactive) |
| COc1ccc(Br)cc1S(=O)(=O)NC(=O)/C=C/c1ccccc1Cc1ccc2ccccc2c1 | 98.1 | 103 | 90.2 (inactive) | 103 (inactive) |
